{
  "source": "PubChem BioAssay AID1511",
  "about": "(Johns Hopkins Ion Channel Center, 2009)",
  "note": "The whole screen tested about 310,000 compounds, of which about 1,600 (0.52%) were called active. This is one part of a sample in which actives are shown more often than they occur. Values without a mark were called inactive.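 Rule for the calls: active = activation above the mean of controls blocked by dofetilide plus 5 SD; inactive = the rest.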",
  "data": [
    {"biological_target": "Voltage-gated inwardly rectifying potassium channel KCNH2 (Homo sapiens) (UniProt Q12809)", "sequence (Q12809 whole entry, looked up)": "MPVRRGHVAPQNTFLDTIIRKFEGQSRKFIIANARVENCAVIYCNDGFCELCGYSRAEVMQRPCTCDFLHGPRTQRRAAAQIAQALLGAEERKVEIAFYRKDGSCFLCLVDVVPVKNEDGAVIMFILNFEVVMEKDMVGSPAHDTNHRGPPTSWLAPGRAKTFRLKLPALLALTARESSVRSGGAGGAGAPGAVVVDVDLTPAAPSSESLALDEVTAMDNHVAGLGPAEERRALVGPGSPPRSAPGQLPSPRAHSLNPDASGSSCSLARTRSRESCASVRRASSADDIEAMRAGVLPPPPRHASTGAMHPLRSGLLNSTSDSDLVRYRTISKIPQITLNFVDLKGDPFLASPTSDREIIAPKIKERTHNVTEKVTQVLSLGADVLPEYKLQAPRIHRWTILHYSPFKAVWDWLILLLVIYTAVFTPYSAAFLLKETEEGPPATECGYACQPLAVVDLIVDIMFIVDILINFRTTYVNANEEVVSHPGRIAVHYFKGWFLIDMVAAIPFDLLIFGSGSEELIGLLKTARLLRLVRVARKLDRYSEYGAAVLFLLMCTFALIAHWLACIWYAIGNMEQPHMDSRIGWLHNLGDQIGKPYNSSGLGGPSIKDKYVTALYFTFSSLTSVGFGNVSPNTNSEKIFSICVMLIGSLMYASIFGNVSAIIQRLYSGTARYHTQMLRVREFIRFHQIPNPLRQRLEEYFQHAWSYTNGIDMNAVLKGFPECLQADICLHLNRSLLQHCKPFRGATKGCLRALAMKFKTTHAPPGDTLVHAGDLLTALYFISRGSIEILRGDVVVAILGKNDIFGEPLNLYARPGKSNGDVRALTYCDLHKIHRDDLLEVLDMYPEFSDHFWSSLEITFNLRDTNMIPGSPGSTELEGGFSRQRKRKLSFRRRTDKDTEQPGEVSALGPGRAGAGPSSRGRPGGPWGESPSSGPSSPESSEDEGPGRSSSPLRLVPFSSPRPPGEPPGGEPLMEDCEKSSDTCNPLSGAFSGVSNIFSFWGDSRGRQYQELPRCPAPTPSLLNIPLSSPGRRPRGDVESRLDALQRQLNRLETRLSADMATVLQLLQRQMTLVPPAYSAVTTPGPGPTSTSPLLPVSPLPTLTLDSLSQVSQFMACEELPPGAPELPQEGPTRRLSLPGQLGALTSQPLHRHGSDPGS", "test": "hERG rescue from dofetilide block, primary screen, cell-based, CHO-hERG, FluxOR thallium flux, dofetilide IC70 (AID 1511);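 note: thallium influx through hERG after potassium depolarization seen as dye fluorescence rise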", "conditions": "dofetilide IC70 present, at 10 µM, active compounds read high", "values": [
      {"smiles": "Cc1cccc(C)c1NC(=O)CCS(=O)(=O)c1cccc2nsnc12", "activation (rescue from dofetilide block), less the hit threshold": "-5.88%"},
      {"smiles": "FC(F)(F)Oc1ccc(NC(=S)NCc2ccccc2)cc1", "activation (rescue from dofetilide block), less the hit threshold": "-9.66%"},
      {"smiles": "O=C(CSc1nnc(-c2ccccc2O)o1)NC1CCCCC1", "activation (rescue from dofetilide block), less the hit threshold": "-7.03%"},
      {"smiles": "O=C(O)c1ccccc1-c1ccccc1C(=O)NCCc1ccccc1", "activation (rescue from dofetilide block), less the hit threshold": "-5.86%"},
      {"smiles": "CCCCCC1CCC(c2nnc(SCC(C)=O)o2)CC1", "note": "(configuration not stated)", "activation (rescue from dofetilide block), less the hit threshold": "5.95% (active)"},
      {"smiles": "CCCNCc1cc(OCC)c(OCC(=O)Nc2ccccc2)cc1Br", "activation (rescue from dofetilide block), less the hit threshold": "-25.3%"},
      {"smiles": "COc1ccc(Cl)cc1C(=O)NNC(=S)NC(=O)/C=C/c1ccco1", "activation (rescue from dofetilide block), less the hit threshold": "34.2% (active)"},
      {"smiles": "COc1ccc(OC)c(C2C3=C(N=c4s/c(=C\\c5cccc(O)c5)c(=O)n42)c2ccccc2CC3)c1", "note": "(configuration not stated)", "activation (rescue from dofetilide block), less the hit threshold": "-0.7%"},
      {"smiles": "COc1ccc(CCc2nnc(CCC(=O)NCc3cnn(-c4ccccc4C)c3)o2)cc1", "activation (rescue from dofetilide block), less the hit threshold": "-3.52%"},
      {"smiles": "CCOc1cc(CNn2c(C)nnc2SCC(=O)NC(C)(C)C)ccc1OCC(=O)NC(C)(C)C", "activation (rescue from dofetilide block), less the hit threshold": "-9.51%"},
      {"smiles": "CCC(C(=O)N1CCOCC1)n1c(C(=O)OC)cc2occc21", "note": "(configuration not stated)", "activation (rescue from dofetilide block), less the hit threshold": "-6.73%"},
      {"smiles": "Cc1c(C)c2c(OCC(=O)N[C@@H](C(=O)O)c3ccccc3)cc3c(c2oc1=O)CCC(C)(C)O3", "activation (rescue from dofetilide block), less the hit threshold": "-2.69%"},
      {"smiles": "N#Cc1c(-c2ccccc2)cc(-c2ccccc2)nc1SCC(=O)O", "activation (rescue from dofetilide block), less the hit threshold": "-12.9%"},
      {"smiles": "CC(=O)N1CCc2cc(Br)cc(S(=O)(=O)CCC(=O)Nc3c(C)n(C)n(-c4ccccc4)c3=O)c21", "activation (rescue from dofetilide block), less the hit threshold": "-18%"},
      {"smiles": "COc1ccc(CCNC(=O)C(=O)Nc2ccc3nc4n(c(=O)c3c2)CCCCC4)cc1OC", "activation (rescue from dofetilide block), less the hit threshold": "-11.8%"},
      {"smiles": "COC(=O)c1sc(NC(=S)NC(=O)c2ccc(C)cc2)nc1C", "activation (rescue from dofetilide block), less the hit threshold": "7.72% (active)"},
      {"smiles": "CCOC(=O)Cc1cc(=O)[nH]c(=O)[nH]1", "activation (rescue from dofetilide block), less the hit threshold": "-4%"},
      {"smiles": "CCOc1ccc2nc(N(CCCN(C)C)C(=O)c3ccc(C(=O)c4ccccc4)cc3)sc2c1", "activation (rescue from dofetilide block), less the hit threshold": "-26.7%"},
      {"smiles": "Cc1n[nH]c(=O)c2c(NC(=O)COC(=O)c3ncc(Cl)c(Cl)c3Cl)oc(C)c12", "activation (rescue from dofetilide block), less the hit threshold": "-12.6%"},
      {"smiles": "CCN1CCN(c2nc(Nc3cccc(F)c3)nc(N)c2[N+](=O)[O-])CC1", "activation (rescue from dofetilide block), less the hit threshold": "1.19%"},
      {"smiles": "COc1ccc2cc(C(=O)NCC3CCCO3)[nH]c2c1", "note": "(configuration not stated)", "activation (rescue from dofetilide block), less the hit threshold": "-3.17%"},
      {"smiles": "CCCCOC(=O)c1ccc(NC(c2ccc(C)cc2)P(=O)(OC)OC)cc1", "note": "(configuration not stated)", "activation (rescue from dofetilide block), less the hit threshold": "-14.4%"},
      {"smiles": "c1ccc(NCc2cccc3ccccc23)nc1", "activation (rescue from dofetilide block), less the hit threshold": "-3.89%"},
      {"smiles": "Cc1ccc2c(c1)N(CC(=O)N1CCC(C)CC1)C(=O)c1cccnc1O2", "activation (rescue from dofetilide block), less the hit threshold": "-4.18%"},
      {"smiles": "CCc1cc2c(=O)c(-c3ccon3)c(N)oc2cc1OC", "activation (rescue from dofetilide block), less the hit threshold": "5.25% (active)"},
      {"smiles": "C=CCC1=C/C(=C\\c2c(N)n3nc(CC(=O)N4CCOCC4)sc3nc2=O)C=C(OC)C1=O", "activation (rescue from dofetilide block), less the hit threshold": "-8.72%"},
      {"smiles": "CC(=O)N1CCN(S(=O)(=O)c2ccc(C)c([N+](=O)[O-])c2)C1C(C)C", "note": "(configuration not stated)", "activation (rescue from dofetilide block), less the hit threshold": "-8.18%"}
    ]}
  ]
}
